From PubChem BioAssay (NCI)
The panel holds about 79,000 compounds, 15% with a hit somewhere; the sample as a whole holds those more often. Calls of active or inactive are those of the source. Rule as the data show it: active = growth inhibition above about 70%; inactive = the rest.

assay: NCI Yeast Anticancer Drug Screen. Data for the mlh1 rad18 strain (AID 175); conditions: S. cerevisiae mlh1 rad18 strain growth inhibition; at 5.0 µM (retest, dose inferred, filed as 0.5); active compounds read high
Protocol: Growth inhibition of yeast strains with defined genetic alterations is measured as a screen for potential anti-cancer activity. Selected strains with alterations in DNA damage repair or cell cycle control were exposed to compounds and growth inhibition was measured relative to vehicle treated controls. The strain used in this assay is mlh1 rad18

SMILES | growth inhibition
CCCNC1=C(C)C(=O)C2=C(C1=O)[C@H](COC(N)=O)[C@]1(OC)[C@@H]3N[C@@H]3CN21 | 47% (inactive)
CCC1CN1P(=O)(Oc1ccccc1)N1CC1CC (stereo not given) | -2% (inactive)
CN1CCN(c2ccc3nc(-c4ccc5nc(-c6ccc(N(C)CCCl)cc6)[nH]c5c4)[nH]c3c2)CC1 | -16% (inactive)
CC12OOC(c3ccccc31)c1c2ccc2ccccc12 (stereo not given) | 90% (active)
O=[N+]([O-])c1ccc(NP(=S)(Nc2ccc([N+](=O)[O-])cc2)c2ccccc2)cc1 | 68% (inactive)
CC/C=C/c1cc2c(cc1O)CCC1C2CC[C@@]2(C)C1CC[C@@H]2O (stereo not given in full) | -16% (inactive)
CCC[CH2][Sn]1([CH2]CCC)[O]C(=O)CN=Cc2ccccc2[O]1 | 90% (active)
O=[N+]([O-])c1ccc([N+](=O)[O-])c2ccccc12 | 31% (inactive)
O=C1C=CC(=O)C(Cl)=C1 | 5% (inactive)
c1cs[c]([Hg][c]2cccs2)c1 | 99% (active)

same assay, conditions: S. cerevisiae mlh1 rad18 strain growth inhibition; at 50.0 µM (retest, dose inferred, filed as 5.0); active compounds read high

SMILES | growth inhibition
CCCNC1=C(C)C(=O)C2=C(C1=O)[C@H](COC(N)=O)[C@]1(OC)[C@@H]3N[C@@H]3CN21 | 93% (active)
CCC1CN1P(=O)(Oc1ccccc1)N1CC1CC (stereo not given) | 6% (inactive)
CN1CCN(c2ccc3nc(-c4ccc5nc(-c6ccc(N(C)CCCl)cc6)[nH]c5c4)[nH]c3c2)CC1 | 99% (active)
CC12OOC(c3ccccc31)c1c2ccc2ccccc12 (stereo not given) | 97% (active)
O=[N+]([O-])c1ccc(NP(=S)(Nc2ccc([N+](=O)[O-])cc2)c2ccccc2)cc1 | 77% (active)
CC/C=C/c1cc2c(cc1O)CCC1C2CC[C@@]2(C)C1CC[C@@H]2O (stereo not given in full) | 98% (active)
CCC[CH2][Sn]1([CH2]CCC)[O]C(=O)CN=Cc2ccccc2[O]1 | 90% (active)
O=[N+]([O-])c1ccc([N+](=O)[O-])c2ccccc12 | 99% (active)
O=C1C=CC(=O)C(Cl)=C1 | 98% (active)
c1cs[c]([Hg][c]2cccs2)c1 | 95% (active)

same assay, conditions: S. cerevisiae mlh1 rad18 strain growth inhibition; at 50.0 µM; active compounds read high

SMILES | growth inhibition
CCCNC1=C(C)C(=O)C2=C(C1=O)[C@H](COC(N)=O)[C@]1(OC)[C@@H]3N[C@@H]3CN21 | 79.8% (active)
CCC1CN1P(=O)(Oc1ccccc1)N1CC1CC (stereo not given) | -20% (inactive)
Cc1ccc(CCl)c(O)c1 | -0.8% (inactive)
CN1CCN(c2ccc3nc(-c4ccc5nc(-c6ccc(N(C)CCCl)cc6)[nH]c5c4)[nH]c3c2)CC1 | 98.4% (active)
CC12OOC(c3ccccc31)c1c2ccc2ccccc12 (stereo not given) | 90.2% (active)
O=c1nc2n(CCN(CCCl)CCCl)c3cc(Cl)c(Cl)cc3nc-2c(=O)[nH]1 | 26.4% (inactive)
O=[N+]([O-])c1ccc(NP(=S)(Nc2ccc([N+](=O)[O-])cc2)c2ccccc2)cc1 | 94.3% (active)
Cc1nnc2cc3ccccc3cn12 | 18.1% (inactive)
CC/C=C/c1cc2c(cc1O)CCC1C2CC[C@@]2(C)C1CC[C@@H]2O (stereo not given in full) | 90.5% (active)
CCC[CH2][Sn]1([CH2]CCC)[O]C(=O)CN=Cc2ccccc2[O]1 | 89.5% (active)
O=[N+]([O-])c1ccc([N+](=O)[O-])c2ccccc12 | 22.8% (inactive)
FC(F)(F)C1(F)N(Cc2ccccc2)C1(F)C(F)(F)F (stereo not given) | -9.95% (inactive)
CC(=O)OC1CC(OC2C(O)CC(OC3C(O)CC(OC4CCC5(C)C(CCC6C5CCC5(C)C(C7=CC(=O)OC7)C(O)CC65O)C4)OC3C)OC2C)OC(C)C1OC1OC(CO)C(O)C(O)C1O (stereo not given) | 10.8% (inactive)
CCOC(=O)C1C(=O)C(C(=O)OCC)C2c3ccccc3-c3ccccc3C1N2C (stereo not given) | 15.7% (inactive)
c1ccc2c(c1)cc1ccc3cccc4ccc2c1c34 | 9.9% (inactive)
CCOP(=O)(OCC)C(C#N)OC(C)(C)C (stereo not given) | 2.35% (inactive)
c1cc2c3c(cccc3c1)CC2 | -14.6% (inactive)
O=C1C=CC(=O)C(Cl)=C1 | 95.5% (active)
C1=[N+]2CCCC2Cc2ccc3ccccc3c21 (stereo not given) | -8.85% (inactive)
c1cs[c]([Hg][c]2cccs2)c1 | 99.5% (active)
